mHTT CaM bind: inhibitors of human mutant huntingtin-calmodulin interaction; inhibition, % at 15 µM; P42858; AlphaScreen His-mHTT/GST-CaM binding, luminescence; actives 3.6% (n = 190,000);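 note: 0% = both proteins with DMSO and 100% = one protein alone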
Pf apPOL inh: Pf-apPOL DNA polymerase inhibition; Recombinant Pf-apPOL, molecular beacon fluorescence, 1.5 h; inhibition, % at 10 µM; actives 0.25% (n = 210,000); AID 1794808
* marks the source's active call; other numbers are inactive results; / = no result given; ! = not active in a repeat. This is one part of a sample in which hits are shown more often than they occur. Cut-off read from the data, not from the text of the source: active = inhibition above about 50%; inactive = the rest.

SMILES | mHTT CaM bind | Pf apPOL inh
CCCN(CC1CC1)c1cc2c(c3c1ccn3C)C1CCC2C1 (stereo unspecified) | 74* | -2
COc1cccc(NC(=O)c2cncc(-c3ccc(C)cc3)c2)c1 | 1 | 0
COc1ccc(C2CC(c3cccc(C)c3)n3nc(N)nc3N2)cc1 (stereo unspecified) | 0 | -1
O=S(=O)(Cc1nc(-c2cccc(Br)c2)no1)c1ccccc1 | -54 | 1
O=C(COc1ccc(Cl)cc1Cl)Nc1ccccc1F | -5 | -4
O=C(CSc1nc2ccccc2c(=O)n1C1CCCC1)c1ccc(Br)cc1 | 6 | -4
CCOc1ccc(N=c2scc(-c3ccc(Br)cc3)n2CCO)cc1 | 19 | -4
COc1ccc(C2=NN3C(C2)c2ccccc2OC32CCCCC2)cc1OC (stereo unspecified) | 45 | -8
O=C(/C=C/c1ccco1)c1ccc(NC(=O)c2ccco2)cc1 | 93* | -2
COc1ccc(N2CCN(Cc3nc4cc(Cl)c(Cl)cc4[nH]c3=O)CC2)cc1 | 53* | 0
O=C1[C@H](Cc2ccccc2)NC/C=C\C[C@H](c2ccc(Cl)cc2)N1Cc1ccccc1 | 82* | -1
COc1ccc2c(c1)C(C)=CC(C)(C)N2 | 94*! | -4
COc1ccccc1Nc1nc(-c2sc(C)nc2C)cs1 | -6 | 5
O=[N+]([O-])c1ccc(S(=O)(=O)N2CCCCCC2)cc1 | 2 | 3
COc1cccc(C(C#N)N2N=C(C)CC2c2ccccc2)c1O (stereo unspecified) | 17 | -7
CCOc1ccc(NC(=O)c2ccc(-c3ncccc3NC(C)=O)cc2)cc1 | 2 | 6
COc1ccc(OC)c(COCC(O)CN2CCCC(C)C2)c1 (stereo unspecified) | -5 | 5
CCOc1ccc2cc(C3CC(c4ccc(C)cc4)=NN3C(C)=O)c(Cl)nc2c1 (stereo unspecified) | 3 | -3
CCCCOc1ccc(C(=O)Nc2ccc(NC(=O)CCC)cc2)cc1 | 0 | 99*
Cc1ccc(C)c(S(=O)(=O)NCCC2CCN(C(=O)c3ccccc3)CC2)c1 | 47 | 10
COc1ccc(-c2nc(-c3nnn(-c4ccc(F)cc4)c3C)no2)cc1OC | -6 | -5
CCCCSc1nnc2c(n1)OC(c1cc3c(cc1[N+](=O)[O-])OCO3)Nc1ccccc1-2 (stereo unspecified) | 77* | -4
Cc1ccc(C2CC(c3ccco3)=Nc3ccccc3S2)cc1 (stereo unspecified) | 64* | 0
C=CCn1c(NC(=O)c2ccccc2)nc2ccccc21 | 54* | 1
CC(=O)N1N=C(c2c(-c3ccccc3)c3cc(Cl)ccc3[nH]c2=O)CC1c1ccccc1Cl (stereo unspecified) | 93* | -2
SMILES | mHTT CaM bind | Pf apPOL inh
Cc1cc(C)c(CNC(=O)C2CC(=O)N(c3cccc(NC(=O)C4CCC4)c3)C2)c(C)c1 (stereo unspecified) | 2 | -1
O=[N+]([O-])c1ccc(N2CCN(c3ccccc3)CC2)c2ncccc12 | 15 | -8
CCOc1ccc(C(O)=C2C(=O)C(=O)N(c3nnc(C)s3)C2c2ccc([N+](=O)[O-])cc2)cc1 (stereo unspecified) | 17 | 7
CN(CC(=O)NCc1ccc(F)cc1)S(=O)(=O)c1ccc2[nH]c3c(c2c1)CCCC3 | 41 | -4
Nc1c(-c2ccccn2)nsc1C(=O)NCc1ccc(C(F)(F)F)cc1 | 6 | 0
COCCNC(=O)C1(C)CCC(=O)N1Cc1ccccc1OC (stereo unspecified) | 0 | 8
O=C(Nc1cccn2ncnc12)c1ccc(Cl)s1 | -1 | 0
COCCCNC(=O)C1CCN(c2ncccc2-c2nc(-c3cccc(F)c3)no2)CC1 | -4 | -4
c1cnc2c(c1)ccc1cccnc12 | / | 5
CC1(C)CC(=O)C2=C(C1)N(c1ccc(F)cc1)C(N)=C(C#N)C2c1cc(Br)cs1 (stereo unspecified) | 81* | -4
COc1cccc(CNC(=O)C2CCN(Cc3cn(C)c4ccc(OC)cc34)CC2)c1 | 13 | 2
O=[N+]([O-])C(/C=C(\Cl)[N+](=O)[O-])=C1N(c2ccccc2)CCN1c1ccccc1 | 30 | -4
Cc1ccc(C)c(N=Cc2cccc([N+](=O)[O-])c2)c1 | 1 | 6
O=C(CN1C(=O)C(c2ccc(F)cc2)=NC12CCCCC2)Nc1ccc(F)cc1 | 12 | -6
O=S(=O)(Cc1ccccc1)N1CCC(c2nc(C3CC3)no2)C1 (stereo unspecified) | -8 | -7
O=C(Nc1ccccc1Br)N1CC2CCCN2c2ccccc21 (stereo unspecified) | 74* | 2

Bioassay records (PubChem BioAssay)
